What all share (experiment): NCI-60 one-dose screen, 48 h (100 = growth as untreated, 0 = no growth, -100 = all killed)
The subject of one experiment is SK-MEL-2 melanoma. The note with it: 10 µM.
For a further experiment, the system named is EKVX NSCLC. The conditions noted are these: 10 µM.
A further experiment has as its system SN12C renal. The note with it: 10 µM.
Another experiment deals with UO-31 renal. The conditions noted are these: 10 µM.
The test system of the next experiment is TK-10 renal.
In another experiment the test system is ACHN renal. The conditions noted are these: 10 µM.
Another experiment has as its system CAKI-1 renal. The conditions noted are these: 10 µM.
A further experiment concerns A498 renal. The conditions noted are these: 10 µM.
The test system of another experiment is CCRF-CEM leukemia. The note with it: 10 µM.
The test system of another experiment is MOLT-4 leukemia. The note with it: 10 µM.

Several values for one entry are separate records, joined by “and”; a condition that tells them apart may be missing. Equal values may be shown once. About 83,000 compounds went through this panel and 20% of them were active in at least one assay; those are over-represented in the sample as a whole.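 Activity criterion: percent growth below 10, measured after cells in 96-well plates were exposed to a single compound concentration for 48 hours.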 Some compounds were tested as several samples or in several runs, with calls that do not always agree. Activity calls are given as the source filed them.

For the compound `Cc1cc(N(CCOS(C)(=O)=O)CCOS(C)(=O)=O)ccc1C=Nc1ccc(-c2nc(Cc3ccccc3)sc2C)cc1`, the growth was 86.3% (inactive) in the experiment with SK-MEL-2 melanoma; 11.1% (inactive) in the experiment on EKVX NSCLC; 52.3% (inactive) in the experiment with SN12C renal; 22.2% (inactive) with UO-31 renal; 14.2% (inactive) with TK-10 renal (10 µM); -23.2% (active) in the experiment on ACHN renal. The growth is -32% (active) in the experiment with CAKI-1 renal, -48.7% (active) in the experiment with A498 renal, 23.4% (inactive) in the experiment on CCRF-CEM leukemia and 14.2% (inactive) in the experiment on MOLT-4 leukemia.
With `Cc1ccc(Sc2ccccc2N)cc1`, the growth in the experiment on SK-MEL-2 melanoma was 15.9% (inactive); with EKVX NSCLC, 121% (inactive); in the experiment on SN12C renal, 89% (inactive); in the experiment on UO-31 renal, 81.5% (inactive); with TK-10 renal (10 µM) it was 98% (inactive); in the experiment with ACHN renal, -20% (active). Besides, the growth in the experiment on CAKI-1 renal was 62.5% (inactive); in the experiment on A498 renal, 118% (inactive); in the experiment on CCRF-CEM leukemia it was 88.2% (inactive); in the experiment on MOLT-4 leukemia it was 81.2% (inactive).
As to `O=[N+]([O-])c1cc[n+]([O-])cc1`, the growth was 110% (inactive) in the experiment on SK-MEL-2 melanoma; 110% (inactive) with EKVX NSCLC; 92.8% (inactive) in the experiment on SN12C renal; 93.6% (inactive) with UO-31 renal; 110% (inactive) in the experiment on TK-10 renal (10 µM); 114% (inactive) with ACHN renal. For the same compound, the growth in the experiment with CAKI-1 renal was 106% (inactive); in the experiment on A498 renal it was 93.8% (inactive); with CCRF-CEM leukemia, 121% (inactive); in the experiment with MOLT-4 leukemia it was 69.3% (inactive).
With `COc1ccc(C(=O)C(CN(C)C)CN(C)C)cc1`, the growth in the experiment on SK-MEL-2 melanoma is 149% (inactive); in the experiment with EKVX NSCLC, -17% (active); in the experiment on SN12C renal, 98.9% (inactive); with UO-31 renal, 17% (inactive); with TK-10 renal (10 µM) it was 15.7% (inactive); in the experiment with ACHN renal, -85.5% (active). For the same compound, the growth with CAKI-1 renal was -84.8% (active); in the experiment with A498 renal, 99% (inactive); in the experiment with CCRF-CEM leukemia it was 36.3% (inactive); with MOLT-4 leukemia it was -32% (active).
Turning to `COc1cc([C@@H]2c3cc4c(cc3[C@@H](Nc3ccc(NC(=O)c5cc([N+](=O)[O-])cn5C)cc3)[C@H]3COC(=O)[C@H]23)OCO4)cc(OC)c1O`, the growth in the experiment with TK-10 renal (100 µM) is -28.8% (active).
On to `C#CCN(Cc1ccc2nc(N)[nH]c(=O)c2c1)c1ccc(C(=O)NC(CCC(=O)O)C(=O)O)cc1` (stereo unspecified), for which the growth in the experiment with SK-MEL-2 melanoma was 143% (inactive); in the experiment with EKVX NSCLC, 55.6% (inactive); in the experiment on SN12C renal it was 48.9% (inactive); in the experiment with TK-10 renal (10 µM), 78.5% (inactive); in the experiment with ACHN renal, 30.1% (inactive); in the experiment on CAKI-1 renal, 33.2% (inactive). The values for the growth in the experiment with A498 renal, in the experiment on CCRF-CEM leukemia and in the experiment with MOLT-4 leukemia were 110% (inactive), 22.5% (inactive) and 39.1% (inactive), respectively.
On to `CC1=CC(=C(c2ccc(N)cc2)c2ccc(N)cc2)C=CC1=N`, for which the growth in the experiment on SK-MEL-2 melanoma is -27.7% (active) and 41.7% (inactive); with EKVX NSCLC, 15.5% (inactive) and 46.2% (inactive); in the experiment on SN12C renal, 10.3% (inactive) and 6.77% (active); in the experiment with UO-31 renal it was 32% (inactive) and 85.8% (inactive); in the experiment with TK-10 renal (10 µM), 38.2% (inactive) and 15.3% (inactive); in the experiment on ACHN renal, 28.9% (inactive) and 58.6% (inactive). For the same compound, the growth in the experiment on CAKI-1 renal was 65.5% (inactive); with A498 renal, -7.24% (active) and 57.3% (inactive); with CCRF-CEM leukemia it was 19.3% (inactive) and 35.8% (inactive); in the experiment with MOLT-4 leukemia it was 10.4% (inactive) and 51.9% (inactive).
Consider `CN(C)CCOC1(Cc2ccc(Cl)cc2Cl)CCC(C(C)(C)C)CC1` (stereo unspecified), for which the growth with SK-MEL-2 melanoma is 94.8% (inactive) and 54.6% (inactive); with EKVX NSCLC, 48.2% (inactive) and 54.6% (inactive); with SN12C renal, 18.8% (inactive) and -12.6% (active); with UO-31 renal, 29.3% (inactive) and 30.2% (inactive); with TK-10 renal (10 µM), 60.4% (inactive) and 61.9% (inactive); in the experiment on ACHN renal, 48.7% (inactive) and -4.79% (active). The growth with CAKI-1 renal is 36.2% (inactive) and 22.1% (inactive); with A498 renal, 63.9% (inactive) and 63.3% (inactive); in the experiment on CCRF-CEM leukemia it was 4.16% (active) and -9.84% (active); in the experiment with MOLT-4 leukemia it was -14.2% (active) and -16.7% (active).
In the case of `C=C1C(=O)OC2CC1C(OC(C)=O)C/C(C)=C/CC/C(C)=C\CCC2(C)O` (stereo unspecified), the growth is 41.5% (inactive) with SK-MEL-2 melanoma; 59.3% (inactive) with EKVX NSCLC; 40.6% (inactive) in the experiment with SN12C renal; -39.8% (active) with UO-31 renal; -11.8% (active) with TK-10 renal (10 µM); -98.1% (active) in the experiment on TK-10 renal (100 µM). Moreover, the growth in the experiment with ACHN renal was -5.85% (active); in the experiment on CAKI-1 renal, 16% (inactive); in the experiment on A498 renal, 87.3% (inactive); in the experiment with CCRF-CEM leukemia, -17.1% (active); with MOLT-4 leukemia it was -14.4% (active).

Values taken from PubChem BioAssay (NCI).
